# Assay results taken from a collection of fitness landscapes (doi:10.1126/science.1257360).
# The full ranking holds about 140,000 sequences; the median of “enrichment ratio after two sorts for PhoP signalling” is about 0, and the highest 2% start at about 11. Shown is part of a subset that was picked to be rich in the highest values.
# B1: PhoQ; a variant is named by its letters at X, in order, P23837 (parent)
# chain: MKKLLRLFFPLSLRVRFLLATAAVVLVLSLAYGMVALIGYSVSFDKTTFRLLRGESNLFYTLAKWENNKLHVELPENIDKQSPTMTLIYDENGQLLWAQRDVPWLMKMIQPDWLKSNGFHEIEADVNDTSLLLSGDHSIQQQLQEVREDDDDAEMTHSVAVNVYPATSRMPKLTIVVVDTIPVELKSSYMVWSWFIYVLSANLLLVIPLLWVAAWWSLRPIEALAKEVRELEEHNRELLNPATTRELTSLVRNLNRLLKSERERYDKYRTTLTDLTHSLKTPLXXLQXXLRSLRSEKMSVSDAEPVMLEQISRISQQIGYYLHRASMRGGTLLSRELHPVAPLLDNLTSALNKVYQRKGVNISLDISPEISFVGEQNDFVEVMGNVLDNACKYCLEFVEISARQTDEHLYIVVEDDGPGIPLSKREVIFDRGQRVDTLRPGQGVGLAVAREITEQYEGKIVAGESMLGGARMEVIFGRQHSAPKDE
# Variants of: B1
# Experiment: enrichment ratio after two sorts for PhoP signalling (ratio (wild type AVST 3.29)); higher = more functional
# Conditions: with PhoP (E. coli)
row,Variant,enrichment ratio
1,GDQT,≤ 0.25
2,TWQT,≤ 0.25
3,IVCI,≤ 0.25
4,MNFL,14.1
5,MLWM,≤ 0.25
6,MKAK,≤ 0.25
7,MAAK,≤ 0.25
8,TNFL,≤ 0.25
9,MLAM,15.5
10,MKFL,0.755
11,MCDM,≤ 0.25
12,MLNM,≤ 0.25
13,MCAK,21.4
14,MCGM,12.2
15,MCVM,≤ 0.25
16,KFHC,≤ 0.25
17,RINI,≤ 0.25
18,PWSK,≤ 0.25
19,EKTT,≤ 0.25
20,YVYD,≤ 0.25
21,WNEY,≤ 0.25
22,VGWQ,1.18
23,FPFF,≤ 0.25
24,GAHW,≤ 0.25

row,Variant,enrichment ratio
1,GIYF,≤ 0.25
2,RKRF,≤ 0.25
3,KCSQ,≤ 0.25
4,LSYL,11.2
5,KCYL,≤ 0.25
6,ITDM,≤ 0.25
7,YTDM,≤ 0.25
8,LNYL,≤ 0.25
9,NCYL,≤ 0.25
10,LTYL,0.587
11,MQSQ,≤ 0.25
12,MCSQ,11.6
13,TCYL,16.2
14,TTDM,22.8
15,YSLM,9.22
16,KKFE,≤ 0.25
17,ELTM,≤ 0.25
18,TLNS,6.81
19,EHKW,≤ 0.25
20,HFHT,≤ 0.25
21,QNLL,≤ 0.25
22,NWYY,≤ 0.25
23,IMGQ,≤ 0.25
24,PTPW,≤ 0.25

row,Variant,enrichment ratio
1,TWNY,≤ 0.25
2,MCHM,16.7
3,MDHM,≤ 0.25
4,KCHM,≤ 0.25
5,YPGL,≤ 0.25
6,SGMF,13.3
7,SGHF,≤ 0.25
8,SGGF,1.06
9,SGWV,≤ 0.25
10,SGCI,10.3
11,SGMV,14.3
12,SGMN,30.2
13,SGMW,≤ 0.25
14,SGNL,0.304
15,SGMD,≤ 0.25
16,SGWN,≤ 0.25
17,SGCV,15.2
18,IRYD,≤ 0.25
19,ARIW,≤ 0.25
20,QYQP,≤ 0.25
21,YDYL,≤ 0.25
22,LNRM,≤ 0.25
23,SGMS,6.87
24,SGMI,25

row,Variant,enrichment ratio
1,SGMG,0.699
2,EIPP,≤ 0.25
3,IECC,11.9
4,IPCC,≤ 0.25
5,FECC,22.6
6,SPCC,≤ 0.25
7,EECC,≤ 0.25
8,FCCC,≤ 0.25
9,TECC,30
10,SLCC,8.22
11,HECC,7.31
12,FSCC,1.27
13,SECC,38
14,HPCC,≤ 0.25
15,KYGK,≤ 0.25
16,RDWY,≤ 0.25
17,FLEP,≤ 0.25
18,HSIW,≤ 0.25
19,NECC,≤ 0.25
20,QECC,≤ 0.25
21,MECC,14.4
22,APCG,≤ 0.25
23,HWFW,≤ 0.25
24,QDYL,≤ 0.25

row,Variant,enrichment ratio
1,TSQC,14.5
2,VYQC,≤ 0.25
3,VLQC,≤ 0.25
4,VVQC,12.7
5,TKQC,12.8
6,KSQC,≤ 0.25
7,SHQC,≤ 0.25
8,NSQC,≤ 0.25
9,KAQC,≤ 0.25
10,NQQC,≤ 0.25
11,THQC,13.1
12,NHQC,≤ 0.25
13,FREL,≤ 0.25
14,PHMW,≤ 0.25
15,YKAD,≤ 0.25
16,LFMF,≤ 0.25
17,WKII,≤ 0.25
18,WHFY,≤ 0.25
19,WCRI,≤ 0.25
20,QMHF,13.5
21,QMNG,38.7
22,QEGE,≤ 0.25
23,QMMI,≤ 0.25
24,QMHI,≤ 0.25

row,Variant,enrichment ratio
1,QMGF,6.84
2,QMDH,15
3,QMGE,96.1
4,QMTH,≤ 0.25
5,QMWW,≤ 0.25
6,QRNG,≤ 0.25
7,QMDS,≤ 0.25
8,DWSK,≤ 0.25
9,GLGH,≤ 0.25
10,IMDI,≤ 0.25
11,QSMQ,≤ 0.25
12,VMGY,≤ 0.25
13,NRNH,≤ 0.25
14,TNKN,≤ 0.25
15,QMHM,28.3
16,QMPM,≤ 0.25
17,QMNI,9.75
18,QMNF,36
19,QRNF,≤ 0.25
20,QENN,3.33
21,QMNL,3.36
22,QMWQ,≤ 0.25
23,QMHP,≤ 0.25
24,QMHQ,13.4

row,Variant,enrichment ratio
1,QMWM,≤ 0.25
2,QMNN,12.1
3,DYPW,≤ 0.25
4,LWVM,≤ 0.25
5,GLWV,≤ 0.25
6,MEAP,≤ 0.25
7,GFED,≤ 0.25
8,ATGH,5.03
9,EKMA,≤ 0.25
10,QMVG,≤ 0.25
11,QMTR,≤ 0.25
12,QMHG,13
13,SEEN,≤ 0.25
14,SLYM,≤ 0.25
15,SEQN,21.6
16,SEYM,19.4
17,SEGM,6.17
18,SENL,≤ 0.25
19,ISAH,≤ 0.25
20,GGLK,≤ 0.25
21,HLNC,≤ 0.25
22,DDAI,≤ 0.25
23,QAIL,≤ 0.25
24,FAAN,≤ 0.25

row,Variant,enrichment ratio
1,FARL,≤ 0.25
2,FALL,16.3
3,FFLL,≤ 0.25
4,MMLL,1.58
5,MALL,16.2
6,ADHN,≤ 0.25
7,ALCG,4.5
8,WHCL,≤ 0.25
9,SADG,≤ 0.25
10,LGIQ,≤ 0.25
11,AEVV,14.7
12,ANMG,≤ 0.25
13,ANQF,1.01
14,ANMS,11.6
15,INCV,≤ 0.25
16,ADVV,8.21
17,AWVV,≤ 0.25
18,ADMC,2.74
19,INMV,24.2
20,AIMC,≤ 0.25
21,ANMC,22.9
22,INIV,≤ 0.25
23,HRGK,≤ 0.25
24,GKTM,1.84

row,Variant,enrichment ratio
1,IPYY,≤ 0.25
2,KKIV,≤ 0.25
3,GAYK,≤ 0.25
4,LLMQ,≤ 0.25
5,HFHH,≤ 0.25
6,ATFM,≤ 0.25
7,QRVV,≤ 0.25
8,ANMR,5.84
9,ANVV,11.6
10,ANLA,5.31
11,TRVV,14.5
12,ANVA,3.53
13,ANLS,12
14,HRVV,≤ 0.25
15,ANMI,26.5
16,ANLW,9.25
17,AHVV,≤ 0.25
18,AIVV,10
19,QRFS,≤ 0.25
20,DWEC,≤ 0.25
21,RQRD,≤ 0.25
22,NCDF,≤ 0.25
23,HLKR,≤ 0.25
24,RGHG,≤ 0.25

row,Variant,enrichment ratio
1,TPEY,≤ 0.25
2,SLIG,≤ 0.25
3,YMIK,≤ 0.25
4,RLMY,≤ 0.25
5,KLYR,≤ 0.25
6,AKVT,12.6
7,ANMV,19.1
8,AIMS,14.3
9,ANMD,≤ 0.25
10,LNMC,7.24
11,TNMC,35.5
12,AAVT,2.41
13,ANMW,≤ 0.25
14,AKMS,3.84
15,ALVT,1.4
16,MNMC,3.1
17,ATMS,6.27
18,FEGD,≤ 0.25
19,YPGN,≤ 0.25
20,WAKM,≤ 0.25
21,PMHP,≤ 0.25
22,ALWL,≤ 0.25
23,HRYP,≤ 0.25
24,YHPC,≤ 0.25

row,Variant,enrichment ratio
1,LYDW,≤ 0.25
2,VILC,0.339
3,DWCS,≤ 0.25
4,ANVT,15
5,ADVT,≤ 0.25
6,ANND,≤ 0.25
7,HFIY,≤ 0.25
8,MIKG,≤ 0.25
9,SCMA,15.7
10,SCMI,27.9
11,KCMF,≤ 0.25
12,TYMA,1.56
13,SCVG,5.95
14,SIMA,4.54
15,SCMF,12.3
16,SCHF,≤ 0.25
17,SCMG,25.9
18,SCMW,6.03
19,SCMV,9.09
20,SCIG,3.69
21,WPNL,≤ 0.25
22,ERAD,≤ 0.25
23,SRLT,≤ 0.25
24,KMYN,≤ 0.25

row,Variant,enrichment ratio
1,IRST,≤ 0.25
2,LAMD,≤ 0.25
3,FSHH,≤ 0.25
4,WVRL,≤ 0.25
5,YRGN,≤ 0.25
6,TIYR,2.57
7,IKRH,≤ 0.25
8,VSMQ,2.71
9,GYAC,≤ 0.25
10,LNAC,≤ 0.25
11,MNFC,≤ 0.25
12,GITE,≤ 0.25
13,GIAC,11.8
14,TNAC,3.13
15,MNAC,27.7
16,GIYS,≤ 0.25
17,GNAC,12.5
18,PCAQ,≤ 0.25
19,DTYT,≤ 0.25
20,MFKP,≤ 0.25
21,SQVA,4.56
22,WPDN,≤ 0.25
23,HVPR,≤ 0.25
24,KKRG,≤ 0.25

row,Variant,enrichment ratio
1,QGVQ,≤ 0.25
2,APCH,≤ 0.25
3,SEWI,3.57
4,SEAS,26.6
5,KYLT,≤ 0.25
6,SYLI,0.306
7,KYAS,≤ 0.25
8,SEYI,4.33
9,SLAS,5.06
10,SLLI,7.62
11,SELI,24.6
12,SELT,20.5
13,SELA,12.4
14,SEDT,≤ 0.25
15,WRRM,≤ 0.25
16,YYVL,≤ 0.25
17,IENI,≤ 0.25
18,GVPH,≤ 0.25
